Measured values from PubChem BioAssay AID1159580 (chemical genetic matrix, 2015).
Values joined by “and” are separate entries in the source; they are usually repeats but may differ in a detail not shown here. Equal entries are not always repeated. In all, about 5,500 compounds went through this assay and about 2,000 (36%) were called active. Another 18% or so got no clear call; they are omitted. Rule as the data show it: active = normalized growth mostly below about 0.91 (no sharp cut-off); inconclusive = no clear call, values can overlap the other calls; inactive = mostly above about 0.92. Some of the results follow.

Experiment: chemical genetic growth profiling, strain panel (AID 1159580);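 also: tested at 20 µM; growth read once vehicle control cultures reached saturation at 30 °C; 1 = growth at the plate median or of vehicle wells; lower values mean less growth of the strain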
Conditions: S. cerevisiae deletion strains, growth OD

Measured: normalized growth

O=C(O)CNCP(=O)(O)O
inactive: locus YAL013W, strain DEP1, stronger effect = lower value 0.998 | locus YAL021C, strain ccr4, stronger effect = lower value 1.04 | locus YAL026C, strain drs2, stronger effect = lower value 1.02 | locus YAL030W, strain snc1, stronger effect = lower value 1.02 | locus YBL061C, strain skt5, stronger effect = lower value 1.01 | locus YBR009C, strain hhf1, stronger effect = lower value 1.01 | locus YBR021W, strain FUR4, stronger effect = lower value 0.992 | locus YBR023C, strain chs3, stronger effect = lower value 1.02 | locus YBR171W, strain sec66, stronger effect = lower value 1.04 | locus YBR229C, strain ROT2, stronger effect = lower value 1 | locus YBR231C, strain swc5, stronger effect = lower value 1.02 | locus YBR279W, strain paf1, stronger effect = lower value 1.02 | locus YCL011C, strain gbp2, stronger effect = lower value 1.02 | locus YCL016C, strain dcc1, stronger effect = lower value 1.02 | locus YCL029C, strain bik1, stronger effect = lower value 1.01 | locus YCL061C, strain MRC1, stronger effect = lower value 1.01 | locus YCL069W, strain vba3, stronger effect = lower value 1.02 | locus YCR088W, strain abp1, stronger effect = lower value 1.01 | locus YDL005C, strain med2, stronger effect = lower value 1.03 | locus YDL035C, strain GPR1, stronger effect = lower value 1.02 | locus YDL040C, strain nat1, stronger effect = lower value 1.02 | locus YDL074C, strain BRE1, stronger effect = lower value 1.04 | locus YDL101C, strain DUN1, stronger effect = lower value 1.02 | locus YDL134C, strain PPH21, stronger effect = lower value 1.01 | locus YDL185W, strain tfp1, stronger effect = lower value 1.01 | locus YDL192W, strain arf1, stronger effect = lower value 1.01 | locus YDR001C, strain nth1, stronger effect = lower value 1.01 | locus YDR069C, strain doa4, stronger effect = lower value 1.02 | locus YDR101C, strain arx1, stronger effect = lower value 1 | locus YDR137W, strain rgp1, stronger effect = lower value 1.02 | locus YDR150W, strain NUM1, stronger effect = lower value 0.997 | locus YDR159W, strain sac3, stronger effect = lower value 1.02 | locus YDR162C, strain NBP2, stronger effect = lower value 1 | locus YDR195W, strain ref2 1.01 | locus YDR297W, strain sur2, stronger effect = lower value 1.01 | locus YDR318W, strain mcm21, stronger effect = lower value 1.02 | locus YDR334W, strain swr1, stronger effect = lower value 1.03 | locus YDR335W, strain msn5, stronger effect = lower value 1.02 | locus YDR388W, stronger effect = lower value 1.01 | locus YDR392W, strain spt3, stronger effect = lower value 1.03 | locus YDR502C, strain sam2, stronger effect = lower value 1.01 | locus YEL003W, strain gim4, stronger effect = lower value 1.01 | locus YEL037C, strain rad23, stronger effect = lower value 1.01 | locus YEL061C, strain CIN8 (second series), stronger effect = lower value 1.02 | locus YEL061C, strain CIN8, stronger effect = lower value 0.998 | locus YER015W, strain faa2, stronger effect = lower value 1.02 | locus YER016W, strain bim1, stronger effect = lower value 1.01 | locus YER110C, stronger effect = lower value 1.02 | locus YER111C, strain swi4, stronger effect = lower value 1.01 | locus YER155C, strain BEM2 (second series), stronger effect = lower value 1.02 | locus YER155C, strain BEM2, stronger effect = lower value 1.01 | locus YER167W, strain BCK2, stronger effect = lower value 0.999 | locus YFR010W, strain ubp6, stronger effect = lower value 1.02 | locus YGL078C, strain dbp3, stronger effect = lower value 1.01 | locus YGL086W, strain mad1, stronger effect = lower value 1 | locus YGL167C, strain pmr1, stronger effect = lower value 1.02 | locus YGL173C, strain kem1, stronger effect = lower value 1.01 | locus YGL227W, strain vid30, stronger effect = lower value 1.02 | locus YGL240W, strain doc1, stronger effect = lower value 1.02 | locus YGL248W, strain PDE1, stronger effect = lower value 1.02 | locus YGL253W, strain hxk2, stronger effect = lower value 1.01 | locus YGR078C, strain PAC10, stronger effect = lower value 1.01 | locus YGR135W, strain pre9, stronger effect = lower value 1.02 | locus YGR229C, strain SMI1, stronger effect = lower value 1.02 | locus YGR252W, strain gcn5, stronger effect = lower value 1.01 | locus YHR013C, strain ard1, stronger effect = lower value 1.06 | locus YHR027C, strain rpn1, stronger effect = lower value 1 | locus YHR030C, strain SLT2, stronger effect = lower value 1.01 and 0.97 | locus YHR079C, strain IRE1 (second series), stronger effect = lower value 1.01 | locus YHR079C, strain IRE1, stronger effect = lower value 0.992 | locus YHR094C, strain hxt1, stronger effect = lower value 1 | locus YHR129C, strain ARP1, stronger effect = lower value 1.01 | locus YHR142W, strain chs7, stronger effect = lower value 1.02 | locus YHR200W, strain rpn10, stronger effect = lower value 1.01 | locus YIL066C, strain RNR3, stronger effect = lower value 1.02 | locus YIL073C, strain SPO22, stronger effect = lower value 1.08 | locus YIL125W, strain kgd1, stronger effect = lower value 1.01 | locus YIR030C, strain dcg1, stronger effect = lower value 1.01 | locus YJL092W, strain hpr5, stronger effect = lower value 1.02 | locus YJL095W, strain BCK1 (second series), stronger effect = lower value 1.01 | locus YJL095W, strain BCK1, stronger effect = lower value 1.01 and 0.975 | locus YJL115W, strain asf1, stronger effect = lower value 1.02 | locus YJL129C, strain trk1, stronger effect = lower value 1.03 | locus YJL134W, strain LCB3, stronger effect = lower value 1.01 | locus YJL154C, strain vps35, stronger effect = lower value 1.02 | locus YJL164C, strain tpk1, stronger effect = lower value 1.02 | locus YJL166W, strain qcr8, stronger effect = lower value 1.02 | locus YJL168C, strain set2, stronger effect = lower value 1.01 | locus YJL187C, strain SWE1 (second series), stronger effect = lower value 1.01 | locus YJL187C, strain SWE1, stronger effect = lower value 1.01 | locus YJR043C, strain POL32, stronger effect = lower value 1.01 | locus YJR066W, strain TOR1, stronger effect = lower value 0.926
